Screening results from PubChem.
TDP1 cell noCPT: qHTS for Inhibitors of human tyrosyl-DNA phosphodiesterase 1 (TDP1): qHTS in cells in absence of CPT | DT40 Tdp1-/- hTDP1 cells, no CPT, ATP luminescence, 48 h | Potency, µM (highest dose often 46.2 µM), without a hit: top-dose activity change, negative = growth inhibition, usual class: inhibitors | 15% of 420,000 active | AID 686978, 2013; note: nearly all actives have a fitted effect of over 55% in size
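Readout: luminescence from CellTiter-Glo after 30 min in the dark at RT. Cells: DT40 Tdp1-/- with stable hTDP1, 400/well. Exposure: compounds alone, ≥48 hr, 37 °C.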
KB-3-1 cytotox: qHTS assay for MDR1-selective chemotherapeutics: Primary screen using the parental adenocarcinoma cell KB-3-1; 1.4% of 400,000 active; Potency, µM (highest dose often 46.1 µM), actives largely listed as cytotoxic; KB-3-1 viability, CellTiter-Glo ATP luminescence, 72 h; note: nearly all actives have a fitted effect of over 60% in size
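Parental KB-3-1 viability, qHTS format: 72 h compound exposure, 37 °C; CellTiter-Glo; media-only wells and DMSO plates as controls; concentration-effect fits on corrected data.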
HT1080 IDH1KD tx: qHTS for induction of synthetic lethality in tumor cells producing 2HG: qHTS for the HT-1080-IDH1KD cell line; Potency, µM (doses to about 46.1 µM), for inactives: top-dose activity, negative = toxicity, actives largely listed as cytotoxic; HT-1080 IDH1 knockdown viability, ATP luminescence, 48 h; 2% of 360,000 active;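 note: 0% = DMSO wells and -100% = cell-free medium wells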
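Luminescent ATP read-out (CellTiter-Glo, 10 min at room temperature) after 48 h compound exposure at 37 °C gave viability of IDH1-knockdown HT-1080 cells. Activity was normalised to DMSO and cell-free wells, then fitted as concentration-response curves.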
HT1080NT lethal: qHTS for induction of synthetic lethality in tumor cells producing 2HG: qHTS for the HT-1080-NT fibrosarcoma cell line; AID 686970, 2013; Potency, µM (titrated, usually from 46.1 µM), for inactives: top-dose activity, negative = less viability, usual class: cytotoxic; HT-1080-NT fibrosarcoma viability, CellTiter-Glo ATP luminescence, 48 h; 1.6% of 360,000 active;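 note: NT is the 2HG producing partner of a matched IDH1 knockdown line; 0% = DMSO-treated cells and -100% = media-only wells without cells; nearly all actives have a fitted effect of over 55% in size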
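Fibrosarcoma NT cells, 750 per well in 5% FBS RPMI, were exposed to compound for 48 hours. Viability: CellTiter-Glo luminescence.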
DT40 TDP1 CPT: qHTS for Inhibitors of human tyrosyl-DNA phosphodiesterase 1 (TDP1): qHTS in cells in presence of CPT; chicken DT40 Tdp1-/-;hTDP1 cells + 20 nM CPT, ATP luminescence, 48 h; Potency, µM (top dose mostly 46.2 µM), without a hit: at the top dose activity change, negative = growth inhibition, most hits filed as inhibitors; 12% of 420,000 active; AID 686979, 2013; note: nearly all actives have a fitted effect of over 55% in size
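Chicken DT40 Tdp1-/- cells complemented with human TDP1, 400 cells/well, exposed to compounds plus 20 nM camptothecin for at least 48 h at 37 C; viability read as ATP content by CellTiter-Glo luminescence.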
KB-V1 MDR tox: qHTS assay for MDR1-selective chemotherapeutics: Primary screen using the drug-selected MDR subline cells KB-V1; KB-V1 MDR cells viability, CellTiter-Glo, 72 h; Potency, µM (doses to about 46.1 µM), hits mostly cytotoxic; 3.4% of 400,000 active; AID 1347076, 2019; note: nearly all actives have a fitted effect of over 60% in size
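qHTS viability screen in drug-selected KB-V1 MDR cells: 72 h compound treatment at 37 degrees C, ATP luminescence end point.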
The depositor's hits bear a star; i = inactive; ? = inconclusive; . = no result given. In the library only some 19% were active in any assay of this set; here they are far more common. Calls come from the whole dose curve; as a rule, active = well fitted curve in the direction sought with a large enough effect; inconclusive = small, poorly fitted or top-dose-only effect, or another doubt; inactive = no such curve, though single readings can be large; an effect the other way counts as inactive or inconclusive. Unless noted, % is set by controls: 0 for no effect and ±100 for the full control effect; potency is the fitted concentration of half-maximal effect.

SMILES | TDP1 cell noCPT | KB-3-1 cytotox | HT1080 IDH1KD tx | HT1080NT lethal | DT40 TDP1 CPT | KB-V1 MDR tox
CCOc1ccccc1Nc1nnc(SCC(=O)N2CCCC2)s1 | -8% | i | 2% | 0% | -10% | i
O=C(Nc1ccccc1)C1CC2CCC1C2 (configuration not stated) | 15% | i | 7% | 2% | 12% | i
O=[N+]([O-])c1cc(Cl)cc(C2=NCCN2)c1 | ? | i | -22% | -2% | 18µM* | i
CCOc1ccc(NC(=O)c2ccc3c(c2)S(=O)(=O)N=C2CCCCCN23)cc1 | -17% | i | -1% | 4% | -9% | i
COc1ccc(/C=N/NC(=O)c2cccnc2)cc1O | -2% | i | 17% | 7% | 0% | i
CCn1c2ccccc2c2cc(Nc3cc(C)nc4ncnn34)ccc21 | 0.58µM* | 0.23µM* | 1µM* | 0.58µM* | 0.92µM* | ?
Cc1ccc(C(C)C)c(OCC(=O)OCC(=O)NC2CCS(=O)(=O)C2)c1 (configuration not stated) | -2% | i | 12% | -4% | 0% | ?
O=C(COc1ccc(C(=O)c2ccccc2)cc1)NCC(=O)Nc1ccccc1Br | -6% | i | 4% | 7% | -28% | i
O=C1N[C@@H](Cc2ccccc2)COC(=O)[C@H](Cc2ccc(F)cc2)C/C=C\C[C@@H]1CC(=O)N(CCO)Cc1ccccc1 | ? | ? | -20% | -14% | ? | i
O=C(NC(=S)Nc1ccc(N2CCCCC2)c(Cl)c1)c1ccc2c(c1)OCCO2 | 21µM* | 1.2µM* | 18µM* | 12µM* | 16µM* | ?
Cn1nc(-c2ccc(Cl)cc2)c2cc(C(=O)NCCN3CCOCC3)sc21 | ? | i | -15% | 9% | -22% | ?
CCOc1ccc(CCNc2ncnc3onc(-c4ccc(Cl)cc4)c23)cc1OCC | ? | i | . | . | ? | i
COc1ccc(CNS(=O)(=O)CCNC(=O)c2ccccc2)cc1 | 4% | i | -12% | -9% | 0% | i
CCOC(=O)c1c(CSc2ccccc2)n(C)c2cc(Br)c(O)c(CN(C)C)c12 | 15µM* | i | ? | ? | 21µM* | ?
O=C(NCc1cccc(Cl)c1)C1Cc2c(-c3cccc(F)c3)ccnc2O1 (configuration not stated) | 26µM* | i | ? | ? | 21µM* | ?
C#CCN(C[C@H]1[C@H](OC(=O)NCc2ccc(OC)c(OC)c2)[C@H](OC(=O)NCc2ccc(OC)c(OC)c2)C[C@@H](C(=O)OC)[C@H]1C(=O)OC)S(=O)(=O)c1ccc(C)cc1 | 13µM* | i | -12% | -8% | 21µM* | i
COc1ccc2c(=O)c(OC)c(-c3ccccc3)oc2c1 | 7.3µM* | . | . | . | ? | .
O=C1c2ccccc2-c2onc3ccc(N4CCCC4)c1c23 | 26µM* | ? | ? | ? | ? | ?
CCOc1cc(C(=S)N2CCOCC2)ccc1OS(=O)(=O)c1ccccc1 | ? | i | -4% | 0% | ? | 2.3µM*
O=C1Cc2ccccc2N1c1ccccc1 | -25% | i | 2% | -1% | -5% | i
Cc1cccc(/C=C2\CCC(C3CCCC3)C2=O)c1 (configuration not stated) | -10% | i | -11% | -3% | 2% | i
COc1ccc(CNc2nc(SCc3ccccc3Cl)nc3ccccc23)cc1 | 16µM* | . | . | . | ? | .
CCOc1ccc(NC(=O)CC(c2ccccc2)c2ccc(F)cc2)cc1 (configuration not stated) | 15µM* | i | 1% | -2% | -15% | 18µM*
Cc1ccc(C)c(N2CCN(C(=O)CCS(=O)(=O)c3cccc4nonc34)CC2)c1 | -18% | i | -8% | -12% | -22% | i
COc1cc(OC)c(OC)cc1/C=C/c1nc2cc3ccccc3cc2c(=O)n1-c1ccc(Cl)cc1 | 16µM* | i | . | . | 13µM* | ?
SMILES | TDP1 cell noCPT | KB-3-1 cytotox | HT1080 IDH1KD tx | HT1080NT lethal | DT40 TDP1 CPT | KB-V1 MDR tox
C=C1C=C(C(F)F)n2ncc(C(=O)Nc3ccc(N(CC)CC)cc3)c2N1 | -25% | ? | . | . | 10% | i
CCc1ccc(C(=O)COC(=O)CNC(=O)COc2ccccc2)cc1 | -4% | ? | -2% | 13% | 15% | ?
NC(=S)NN=C1C=CCCC1 | 4.6µM* | i | 3% | 1% | 2.9µM* | i
Cc1ccc(-c2cn(-c3ccccc3)c(SCC(=O)NC3CCS(=O)(=O)C3)n2)cc1C (configuration not stated) | ? | i | 3% | 3% | ? | 3.7µM*
Cc1ccccc1S(=O)(=O)N1C[C@H]2CON(C)[C@H]2C[C@H]1c1cccc(N2CCOCC2)c1 | -16% | ? | -1% | -1% | -11% | i
COc1ccc(CCNC(=O)CCCn2c(=O)c3ccccc3n(Cc3ccccc3)c2=O)cc1OC | 16µM* | i | . | . | ? | i
COc1cccc(CN2C(=O)NC(C)(C3CCN(Cc4cnn(C)c4C)CC3)C2=O)c1OC (configuration not stated) | 0% | . | . | . | 4% | .
CCC(Cc1ccccc1)NC(=O)c1csc2c1CCCCC2 (configuration not stated) | ? | i | . | . | 13µM* | i
S=C(NCc1cccc(Cl)c1)NC1CCCCC1 | ? | ? | -1% | -1% | -13% | 18µM*
C=CC[C@H](CC(=O)N[C@H](CO)Cc1ccccc1)C(=O)N[C@@H](COC(=O)[C@@H](CC=C)CC(=O)OC(C)(C)C)Cc1c[nH]c2ccccc12 | ? | ? | ? | -20% | ? | i
Cc1cccc(NC(=O)/C(=C/c2cccc([N+](=O)[O-])c2)NC(=O)c2cccs2)c1 | 1.8µM* | i | -30% | ? | -46% | i
Cc1cc(C(=O)CSc2nn3c(=O)c(C(C)(C)C)nnc3s2)c(C)n1-c1ccc(F)cc1 | ? | i | 6% | -5% | 16µM* | i
